Assay results: PubChem BioAssay (EPA / NIEHS)
Values joined by “and” are separate entries in the source; they are usually repeats but may differ in a detail not shown here. Equal entries are not always repeated. Inconclusive results are not listed. Active and inactive are the calls of the source. Rule for the calls: active = hit-call score of the fitted dose curve at least 0.9, where 1 is the maximum; inconclusive = response in the unintended direction; inactive = score below 0.9.

Experiments:
[1] = target: Collagenase 3 (Homo sapiens) (UniProt P45452); assay: NVS_ENZ_hMMP13: NovaScreen (NVS) Enzymatic Assay for human Matrix Metalloproteinase-13 (MMP13) (AID 2283182)
Procedure, shortened: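 Recombinant MMP13 cleaving fluorescent substrate, cell-free, measured 1 h after dosing. Primary duplicate screen at 25 uM; actives tested in concentration-response up to 50 uM; loss of signal relative to DMSO.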

[2] = target: human Matrix Metalloproteinase-7 (MMP7), MMP7 (gene 4316) (UniProt P09237); assay: NVS_ENZ_hMMP7: NovaScreen (NVS) Enzymatic Assay for human Matrix Metalloproteinase-7 (MMP7) (AID 2283183)
Sequence of human Matrix Metalloproteinase-7 (MMP7), MMP7 (gene 4316) (P09237 whole entry, looked up): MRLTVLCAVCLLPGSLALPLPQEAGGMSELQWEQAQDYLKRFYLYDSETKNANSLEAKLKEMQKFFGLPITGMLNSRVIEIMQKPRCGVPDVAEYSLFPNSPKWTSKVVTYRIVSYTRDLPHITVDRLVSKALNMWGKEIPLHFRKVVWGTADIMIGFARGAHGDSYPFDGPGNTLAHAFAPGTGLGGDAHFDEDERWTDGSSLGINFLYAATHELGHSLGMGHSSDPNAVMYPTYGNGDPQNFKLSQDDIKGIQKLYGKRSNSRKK
Procedure, shortened: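 Cell-free fluorescence enzymatic assay read 1 h after compound addition, activity loss analyzed against DMSO. Primary duplicate testing at 25 uM; compounds meeting threshold rerun in singleton concentration-response up to 50 uM.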

[3] = target: human Matrix Metalloproteinase-2 (MMP2), MMP2 (gene 4313) (UniProt P08253); assay: NVS_ENZ_hMMP2: NovaScreen (NVS) Enzymatic Assay for human Matrix Metalloproteinase-2 (MMP2) (AID 2283184)
Sequence of human Matrix Metalloproteinase-2 (MMP2), MMP2 (gene 4313) (P08253 whole entry, looked up): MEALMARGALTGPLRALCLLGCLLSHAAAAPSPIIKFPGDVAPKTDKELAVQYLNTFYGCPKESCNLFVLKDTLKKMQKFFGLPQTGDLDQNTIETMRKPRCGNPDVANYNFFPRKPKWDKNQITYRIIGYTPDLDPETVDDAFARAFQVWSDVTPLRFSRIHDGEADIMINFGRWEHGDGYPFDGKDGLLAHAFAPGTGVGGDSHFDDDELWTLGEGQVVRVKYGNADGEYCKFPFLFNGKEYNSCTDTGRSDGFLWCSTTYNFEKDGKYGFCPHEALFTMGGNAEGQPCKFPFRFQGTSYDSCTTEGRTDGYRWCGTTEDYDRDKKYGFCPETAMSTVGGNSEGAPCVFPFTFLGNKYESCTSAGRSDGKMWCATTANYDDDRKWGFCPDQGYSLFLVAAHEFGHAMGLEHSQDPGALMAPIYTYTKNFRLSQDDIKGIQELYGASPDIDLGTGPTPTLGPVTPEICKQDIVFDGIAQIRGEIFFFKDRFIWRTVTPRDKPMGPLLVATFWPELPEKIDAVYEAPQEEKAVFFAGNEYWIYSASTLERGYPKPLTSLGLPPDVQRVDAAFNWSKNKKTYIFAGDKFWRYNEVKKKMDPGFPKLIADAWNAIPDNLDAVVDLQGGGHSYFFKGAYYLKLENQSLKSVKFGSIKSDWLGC
Procedure, shortened: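 Cell-free recombinant MMP2 activity with a fluorescent substrate, read 1 h after dosing. Primary screen in duplicate at 25 uM; actives then run in concentration series; loss of signal fitted versus DMSO.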

[4] = target: human Matrix Metalloproteinase-3 (MMP3), MMP3 (gene 4314) (UniProt P08254); assay: NVS_ENZ_hMMP3: NovaScreen (NVS) Enzymatic Assay for human Matrix Metalloproteinase-3 (MMP3) (AID 2283185)
Sequence of human Matrix Metalloproteinase-3 (MMP3), MMP3 (gene 4314) (P08254 whole entry, looked up): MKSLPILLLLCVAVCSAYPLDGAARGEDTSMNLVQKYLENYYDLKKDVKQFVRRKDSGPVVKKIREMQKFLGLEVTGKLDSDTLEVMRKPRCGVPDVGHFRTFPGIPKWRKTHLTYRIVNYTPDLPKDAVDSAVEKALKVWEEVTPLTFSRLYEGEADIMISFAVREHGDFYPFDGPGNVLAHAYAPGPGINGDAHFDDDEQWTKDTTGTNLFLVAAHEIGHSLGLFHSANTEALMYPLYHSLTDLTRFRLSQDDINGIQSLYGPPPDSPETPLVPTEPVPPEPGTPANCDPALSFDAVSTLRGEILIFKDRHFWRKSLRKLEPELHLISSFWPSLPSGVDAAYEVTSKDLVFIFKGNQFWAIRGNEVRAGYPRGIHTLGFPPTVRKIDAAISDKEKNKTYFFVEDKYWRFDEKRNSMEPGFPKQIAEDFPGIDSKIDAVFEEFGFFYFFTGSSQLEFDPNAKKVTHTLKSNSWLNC
Procedure, shortened: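 Cell-free recombinant human MMP3 activity, fluorescence intensity read 1 h after dosing. Primary screen duplicate at 25 uM, actives retested in concentration series; loss of signal vs DMSO baseline.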

[5] = target: Serine/threonine-protein phosphatase PP1-alpha catalytic subunit (Homo sapiens) (UniProt P62136); assay: NVS_ENZ_hPPP1CA: NovaScreen (NVS) Enzymatic Assay for human Protein Phosphatase 1 Aatalytic subunit Alpha (PPP1CA) (AID 2283200)
Procedure, shortened: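 Recombinant enzyme activity read by fluorescence with electrophoretic mobility shift separating substrate from product, 1.33 h after dosing; loss of signal vs DMSO baseline. Primary screen in duplicate at 25 uM; actives retested in concentration-response up to 50 uM.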

[6] = target: Tyrosine-protein phosphatase non-receptor type 14 (Homo sapiens) (UniProt Q15678); assay: NVS_ENZ_hPTPN14: NovaScreen (NVS) Enzymatic Assay for human Protein Tyrosine Phosphatase Non-receptor Type 14 (PTPN14) (AID 2283206)
Sequence of Tyrosine-protein phosphatase non-receptor type 14 (Homo sapiens) (Q15678 whole entry, looked up): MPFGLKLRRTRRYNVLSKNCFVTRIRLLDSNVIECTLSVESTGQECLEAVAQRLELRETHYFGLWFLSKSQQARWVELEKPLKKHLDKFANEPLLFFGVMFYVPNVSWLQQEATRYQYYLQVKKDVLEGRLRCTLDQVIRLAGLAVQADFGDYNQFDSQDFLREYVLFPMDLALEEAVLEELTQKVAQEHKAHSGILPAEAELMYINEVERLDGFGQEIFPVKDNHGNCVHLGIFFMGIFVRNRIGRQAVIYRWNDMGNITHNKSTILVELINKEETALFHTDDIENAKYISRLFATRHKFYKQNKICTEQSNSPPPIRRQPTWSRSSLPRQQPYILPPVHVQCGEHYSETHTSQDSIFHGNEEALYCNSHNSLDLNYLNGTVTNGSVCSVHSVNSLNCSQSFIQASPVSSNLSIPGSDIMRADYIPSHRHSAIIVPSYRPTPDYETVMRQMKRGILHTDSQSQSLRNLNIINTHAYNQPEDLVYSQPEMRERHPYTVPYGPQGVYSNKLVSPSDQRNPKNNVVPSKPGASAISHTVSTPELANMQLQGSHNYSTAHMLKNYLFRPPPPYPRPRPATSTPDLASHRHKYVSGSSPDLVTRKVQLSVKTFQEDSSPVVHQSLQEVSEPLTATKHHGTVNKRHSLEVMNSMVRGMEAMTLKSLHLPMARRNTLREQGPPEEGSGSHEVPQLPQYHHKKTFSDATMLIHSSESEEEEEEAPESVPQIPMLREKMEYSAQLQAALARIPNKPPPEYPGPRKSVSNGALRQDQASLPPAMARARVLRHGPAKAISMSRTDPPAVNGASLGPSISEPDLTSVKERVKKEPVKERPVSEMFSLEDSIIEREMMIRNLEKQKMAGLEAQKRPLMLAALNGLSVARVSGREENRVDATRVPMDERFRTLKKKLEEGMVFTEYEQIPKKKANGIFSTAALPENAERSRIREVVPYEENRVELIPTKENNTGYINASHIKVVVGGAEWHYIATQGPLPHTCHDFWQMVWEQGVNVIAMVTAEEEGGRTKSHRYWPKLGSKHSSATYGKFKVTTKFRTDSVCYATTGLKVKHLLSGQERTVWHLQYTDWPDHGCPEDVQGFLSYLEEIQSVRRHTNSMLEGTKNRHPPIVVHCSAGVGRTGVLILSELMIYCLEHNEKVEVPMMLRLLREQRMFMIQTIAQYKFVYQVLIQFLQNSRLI
Procedure, shortened: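 Cell-free recombinant human PTPN14 with fluorescent substrate, read 0.5 h after dosing by fluorescence and electrophoretic mobility shift separating substrate from product. Primary screen at 25 uM in duplicate; hits run to 50 uM maximum; loss of signal versus DMSO.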

[7] = target: Mitogen-activated protein kinase 3 (Homo sapiens) (UniProt P27361); assay: NVS_ENZ_hMAPK3: NovaScreen (NVS) Enzymatic Assay for human Mitogen-Activated Protein Kinase 3 (MAPK 3) (AID 2283177)
Sequence of Mitogen-activated protein kinase 3 (Homo sapiens) (P27361 whole entry, looked up): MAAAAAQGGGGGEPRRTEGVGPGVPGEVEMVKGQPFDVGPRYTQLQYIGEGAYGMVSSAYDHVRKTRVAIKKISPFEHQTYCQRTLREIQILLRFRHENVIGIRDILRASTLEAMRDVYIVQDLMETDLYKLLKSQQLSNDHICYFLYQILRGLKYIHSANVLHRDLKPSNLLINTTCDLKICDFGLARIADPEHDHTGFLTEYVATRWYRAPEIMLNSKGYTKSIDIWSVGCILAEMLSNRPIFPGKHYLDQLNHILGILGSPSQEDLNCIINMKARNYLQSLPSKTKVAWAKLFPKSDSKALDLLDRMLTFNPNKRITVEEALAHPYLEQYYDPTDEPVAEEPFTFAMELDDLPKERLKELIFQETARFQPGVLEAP
Procedure, shortened: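 Cell-free enzymatic assay with recombinant protein and specific substrate; fluorescence and electrophoretic mobility shift read-out 1 h after dosing. Primary screen duplicate at 25 uM; actives then run in concentration-response up to 50 uM, loss of signal versus DMSO.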

[8] = target: human Phosphodiesterase 4A1 (PDE4A1), PDE4A (gene 5141) (UniProt P27815); assay: NVS_ENZ_hPDE4A1: NovaScreen (NVS) Enzymatic Assay for human Phosphodiesterase 4A1 (PDE4A1) (AID 2283191)
Sequence of human Phosphodiesterase 4A1 (PDE4A1), PDE4A (gene 5141) (P27815 whole entry, looked up): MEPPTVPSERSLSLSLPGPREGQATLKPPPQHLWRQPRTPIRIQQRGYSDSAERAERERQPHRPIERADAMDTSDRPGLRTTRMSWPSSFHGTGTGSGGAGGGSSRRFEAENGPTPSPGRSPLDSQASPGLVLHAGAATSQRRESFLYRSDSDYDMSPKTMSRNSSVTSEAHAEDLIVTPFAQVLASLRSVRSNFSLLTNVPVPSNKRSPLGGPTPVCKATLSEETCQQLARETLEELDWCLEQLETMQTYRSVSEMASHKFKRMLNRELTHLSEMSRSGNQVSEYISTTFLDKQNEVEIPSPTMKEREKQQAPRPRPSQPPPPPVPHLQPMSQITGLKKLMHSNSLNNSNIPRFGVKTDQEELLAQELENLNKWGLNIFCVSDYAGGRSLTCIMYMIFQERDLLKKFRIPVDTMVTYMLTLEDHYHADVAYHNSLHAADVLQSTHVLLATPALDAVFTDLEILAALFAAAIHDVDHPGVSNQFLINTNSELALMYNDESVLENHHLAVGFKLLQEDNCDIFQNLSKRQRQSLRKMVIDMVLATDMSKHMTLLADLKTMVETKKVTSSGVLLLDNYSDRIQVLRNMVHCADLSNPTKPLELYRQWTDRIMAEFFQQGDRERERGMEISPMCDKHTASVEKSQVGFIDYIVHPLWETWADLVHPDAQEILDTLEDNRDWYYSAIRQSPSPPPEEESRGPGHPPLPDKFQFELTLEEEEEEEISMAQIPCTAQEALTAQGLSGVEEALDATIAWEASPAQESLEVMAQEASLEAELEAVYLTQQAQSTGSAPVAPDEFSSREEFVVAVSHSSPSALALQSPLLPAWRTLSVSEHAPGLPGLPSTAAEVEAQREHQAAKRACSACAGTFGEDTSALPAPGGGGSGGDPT
Procedure, shortened: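 Cell-free recombinant human PDE4A1 with fluorescent substrate; product separated by electrophoretic mobility shift, 1 h. Screened at 25 uM, then up to 50 uM in concentration-response; loss of signal fitted against DMSO.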

[9] = target: cAMP-dependent protein kinase catalytic subunit alpha (Homo sapiens) (UniProt P17612); assay: NVS_ENZ_hPKA: NovaScreen (NVS) Enzymatic Assay for human Protein Kinase A (PKA) (AID 2283192)
Procedure, shortened: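 Recombinant human PKA with specific fluorescent substrate, product separated by electrophoretic mobility shift, read 1 h after dosing. Primary screen at 25 uM in duplicate; actives then run in concentration-response up to 50 uM, activity relative to DMSO.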

[10] = target: human Phosphodiesterase 5 (PDE5), PDE5A (gene 8654) (UniProt O76074); assay: NVS_ENZ_hPDE5: NovaScreen (NVS) Enzymatic Assay for human Phosphodiesterase 5 (PDE5) (AID 2283194)
Procedure, shortened: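 Recombinant human PDE5 with specific substrate, read 1 h after dosing by fluorescence with electrophoretic mobility-shift separation of substrate and product. Initial single-concentration duplicate screen at 25 uM, actives followed in concentration series; loss of activity versus DMSO.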

[11] = target: human Phosphodiesterase 10 (PDE10), PDE10A (gene 10846) (UniProt Q9Y233); assay: NVS_ENZ_hPDE10: NovaScreen (NVS) Enzymatic Assay for human Phosphodiesterase 10 (PDE10) (AID 2283195)
Procedure, shortened: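 Fluorescence/mobility-shift readout of PDE10A enzyme activity, taken 1 h post-dosing. Primary screen in duplicate at 25 uM; actives (e.g. ≥30% inhibition) retested as singleton concentration-response, top concentration 50 uM.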

[12] = target: human Phosphoinositide 3-kinase alpha (PI3Ka), PIK3CA (gene 5290) (UniProt P42336); assay: NVS_ENZ_hPI3Ka: NovaScreen (NVS) Enzymatic Assay for human Phosphoinositide 3-kinase alpha (PI3Ka) (AID 2283196)
Sequence of human Phosphoinositide 3-kinase alpha (PI3Ka), PIK3CA (gene 5290) (P42336 whole entry, looked up): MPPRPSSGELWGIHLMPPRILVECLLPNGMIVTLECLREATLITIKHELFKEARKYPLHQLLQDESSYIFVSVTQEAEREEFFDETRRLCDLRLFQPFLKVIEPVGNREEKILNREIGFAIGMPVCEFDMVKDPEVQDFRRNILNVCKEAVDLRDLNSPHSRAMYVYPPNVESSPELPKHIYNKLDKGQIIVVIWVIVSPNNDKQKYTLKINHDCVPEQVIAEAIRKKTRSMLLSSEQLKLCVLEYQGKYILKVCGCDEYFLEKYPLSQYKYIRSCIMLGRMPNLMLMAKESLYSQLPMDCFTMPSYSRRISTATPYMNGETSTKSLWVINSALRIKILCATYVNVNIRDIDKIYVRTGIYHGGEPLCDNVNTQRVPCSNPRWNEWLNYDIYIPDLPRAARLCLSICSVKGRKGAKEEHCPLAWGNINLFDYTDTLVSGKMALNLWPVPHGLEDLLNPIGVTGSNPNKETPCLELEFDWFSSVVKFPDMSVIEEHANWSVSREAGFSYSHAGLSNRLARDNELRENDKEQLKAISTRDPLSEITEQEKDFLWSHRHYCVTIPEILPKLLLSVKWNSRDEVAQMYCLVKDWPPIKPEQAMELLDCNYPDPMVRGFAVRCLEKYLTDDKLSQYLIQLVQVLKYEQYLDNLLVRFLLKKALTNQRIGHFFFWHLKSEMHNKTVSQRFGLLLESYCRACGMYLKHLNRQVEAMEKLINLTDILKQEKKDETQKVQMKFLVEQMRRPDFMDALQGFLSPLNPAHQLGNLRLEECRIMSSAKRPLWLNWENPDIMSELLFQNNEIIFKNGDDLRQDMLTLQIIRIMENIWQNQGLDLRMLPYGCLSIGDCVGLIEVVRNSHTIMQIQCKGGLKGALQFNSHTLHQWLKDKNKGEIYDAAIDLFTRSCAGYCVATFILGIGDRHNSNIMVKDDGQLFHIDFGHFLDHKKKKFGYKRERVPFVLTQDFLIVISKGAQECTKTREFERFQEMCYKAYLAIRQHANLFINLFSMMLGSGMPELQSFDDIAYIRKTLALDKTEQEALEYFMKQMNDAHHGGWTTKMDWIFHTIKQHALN
Procedure, shortened: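 Enzyme activity as fluorescence after mobility-shift separation of substrate and product, 1 h reaction, recombinant human PI3Kα; concentration-response to 50 uM max for chemicals passing a 25 uM duplicate screen.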

[13] = target: Tyrosine-protein phosphatase non-receptor type 11 (Homo sapiens) (UniProt Q06124); assay: NVS_ENZ_hPTPN11: NovaScreen (NVS) Enzymatic Assay for human Protein Tyrosine Phosphatase Non-receptor Type 11 (PTPN11) (AID 2283202)
Procedure, shortened: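 Recombinant human PTPN11 activity on a fluorescent substrate, with substrate/product separated by electrophoretic mobility shift; read 0.5 h after dosing, loss of signal vs DMSO. Duplicate 25 uM screen, then concentration-response up to 50 uM.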

[14] = target: Tyrosine-protein phosphatase non-receptor type 12 (Homo sapiens) (UniProt Q05209); assay: NVS_ENZ_hPTPN12: NovaScreen (NVS) Enzymatic Assay for human Protein Tyrosine Phosphatase Non-receptor Type 12 (PTPN12) (AID 2283204)
Procedure, shortened: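 Single-concentration duplicates (25 uM) preceded singleton concentration-response up to 50 uM for chemicals passing threshold. Cell-free recombinant PTPN12 activity was read 1.33 h after dosing via fluorescence after mobility-shift separation; loss of signal versus DMSO.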

[15] = target: human Matrix Metalloproteinase-9 (MMP9), MMP9 (gene 4318) (UniProt P14780); assay: NVS_ENZ_hMMP9: NovaScreen (NVS) Enzymatic Assay for human Matrix Metalloproteinase-9 (MMP9) (AID 2283190);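 note: cell-free recombinant MMP9 protease activity read by fluorescent substrate signal; active means inhibition seen as loss of fluorescence signal versus DMSO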
Procedure, shortened: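 Cell-free fluorescence-intensity enzyme activity assay using extracted protein, read 1 h after dosing. Loss of signal versus DMSO baseline indicates inhibition; primary screen in duplicate at 25 uM, actives followed up in concentration series.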

COCC(C)OCC(C)OCC(C)O (stereo unspecified)
outcome [1]: inactive | outcome [2]: inactive

CCN(Cc1cccc(S(=O)(=O)O)c1)c1ccc(C(=C2C=CC(=[N+](CC)Cc3cccc(S(=O)(=O)O)c3)C=C2)c2ccccc2S(=O)(=O)[O-])cc1
AC50 [3]: 10.3 µM (active) | AC50 [4]: 16.1 µM (active) | AC50 [5]: 5.82 µM (active) | AC50 [6]: 11.9 µM (active)

CO[C@H]1/C=C/O[C@@]2(C)Oc3c(C)c(O)c4c(O)c(c(/C=N/N5CCN(C)CC5)c(O)c4c3C2=O)NC(=O)/C(C)=C\C=C\[C@H](C)[C@H](O)[C@@H](C)[C@@H](O)[C@@H](C)[C@H](OC(C)=O)[C@@H]1C
outcome [1]: inactive | outcome [2]: inactive | outcome [3]: inactive

COc1cc(C(=O)NC2CCN(C)CC2)ccc1Nc1ncc2c(n1)N(C1CCCC1)CC(F)(F)C(=O)N2C
outcome [7]: inactive | AC50 [8]: 9.1 µM (active) | AC50 [9]: 6.04 µM (active) | AC50 [10]: 0.00376 µM (active) | AC50 [11]: 3.76 µM (active) | outcome [6]: inactive

CC/C(=C(/CC)c1ccc(O)cc1)c1ccc(O)cc1
outcome [7]: inactive | outcome [3]: inactive | outcome [8]: inactive | outcome [9]: inactive | outcome [10]: inactive | AC50 [12]: 40 µM (active) and 17.3 µM (active) and 27.8 µM (active) | outcome [13]: inactive | outcome [14]: inactive | outcome [6]: inactive

O=C(O)Cn1c(=O)n(Cc2ccc(Br)cc2F)c(=O)c2ccc(Cl)cc21
outcome [2]: inactive

O=CCCCC=O
outcome [7]: inactive

CCCCCCCCCCCC[N+](C)(C)C
outcome [3]: inactive

CCN(Cc1cccnc1)C(=O)c1cccc(Cl)c1[C@]1(C)C(=O)N(Cc2ccc(OC)cc2OC)c2ccc(Cl)cc21
AC50 [1]: 9.38 µM (active) | AC50 [3]: 14.8 µM (active) | outcome [4]: inactive | AC50 [15]: 24.9 µM (active)
